High-throughput results deposited in PubChem BioAssay by several laboratories.
IDE cell activ: human IDE activators in live cells, primary screen, fluorescence polarization, HEK cells, FAbeta-B substrate | activation, % at 5.96 µM | FAbeta-B cleavage; 0% vehicle, 100% cell-free pure enzyme wells | Insulin-degrading enzyme (Homo sapiens), P14735 | 340,000 compounds, 0.073% hits;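 active = activation above the mean of all tested compounds plus 3 SD, set per screening campaign, cut at about 17% in these data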
Cardiac RTF inh: cardiac RTF calcium sensitivity inhibitors, primary screen, biochemical, IANBD-TnC fluorescence, EC70 calcium. AID 493244, 2011. Troponin I, cardiac muscle (Homo sapiens) + Troponin T, cardiac muscle (Homo sapiens) + …. inhibition, % at 7.15 µM. 340,000 compounds, 0.12% hits. IANBD-labeled cardiac RTF, Ca2+ fluorescence;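 active = inhibition above the mean inhibition of all tested compounds plus 3 SD, cut at about 17% in these data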;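 also: assay run at fixed EC70 calcium of 1.6 mM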
IDE inh: human IDE inhibitors in live cells, primary screen, fluorescence polarization, HEK cells, FAbetaB substrate | AID 434962, 2010 | Insulin-degrading enzyme (Homo sapiens), P14735 | 320,000 compounds, 0.41% hits | FAbetaB cleavage | inhibition, % at 5.59 µM;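 active = percent inhibition above the average of all tested compounds plus 3 SD, set per screening campaign, cut at about 16% in these data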;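 also: IDE supplied by intact live HEK cells; FP after avidin binding of uncleaved biotin substrate so inhibition keeps polarization high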
CRFBP-R2 agonist: agonists of CRF-BP/CRF-R2 complex, primary screen, cell-based, HEK293, calcium dye fluorescence, uHTS; CRF-binding protein / CRF receptor 2 complex (human); calcium dye fluorescence (FLIPR); percent of saturating CRF peptide response; activation, % at 13.2 µM; 350,000 compounds, 0.46% hits; AID 588473, 2011;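 active = activation of at least 50%, plus an integration ratio under a set limit after plate pattern correction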
TPT1 inh: Candida albicans TPT1 enzyme inhibitors, primary screen, biochemical, fluorescence polarization; recombinant caTPT1, FP RNA substrate dephosphorylation; AID 1962, 2009; 300,000 compounds, 0.81% hits; tRNA 2'-phosphotransferase TPT1 (Candida albicans SC5314); inhibition, % at 5 µM;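 active = inhibition above the mean of all tested compounds plus 3 SD, set per screening campaign, cut at about 24% in these data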
cardiac RTF act: cardiac RTF calcium sensitivity activators, primary screen, biochemical, IANBD-TnC fluorescence, EC20 calcium. IANBD-labeled TnC RTF fluorescence at EC20 calcium; 0% EC20 calcium, 100% full calcium. activation, % at 7.2 µM. 340,000 compounds, 0.24% hits;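 active = activation above the mean over all tested compounds plus 3 SD, cut at about 30% in these data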;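 also: rise in fluorescence read as greater calcium sensitivity of cardiac thin filaments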
caTPT1 confirm: Candida albicans TPT1 inhibitors, confirmation, biochemical, fluorescence polarization, triplicate | recombinant caTPT1, RNase T1 coupled | inhibition, % at 5 µM | 2,400 compounds, 74% hits | shares compounds with TPT1 inh;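 active = inhibition above the primary screen limit, the mean inhibition of all tested compounds plus 3 SD, cut at about 25% in these data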
RNase T1 inh: RNase T1 inhibitors, counter-screen for TPT1 inhibitor project, biochemical, fluorescence polarization; RNase T1 cleavage, 1536-well; 2,400 compounds, 83% hits; inhibition, % at 5 µM; shares compounds with TPT1 inh; AID 2153, 2009;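 active = inhibition above the solvent-only control well mean plus 3 SD, limit set per screening run, cut at about 23% in these data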;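 also: inhibitors block cleavage so intact labeled substrate keeps polarization high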
Numbers stand for hits; - = inactive; . = not tested or not shown. This is a sample that favours compounds with a hit; in the whole collection about 1.5% have one here.

SMILES | IDE cell activ | Cardiac RTF inh | IDE inh | CRFBP-R2 agonist | TPT1 inh | cardiac RTF act | caTPT1 confirm | RNase T1 inh
Cc1ccc(N2C(=O)CSCC2=O)cc1 | - | - | - | - | - | - | . | .
CN1CCc2c(sc(NC(=O)Cc3ccc(F)cc3)c2C(N)=O)C1 | - | - | - | - | - | - | . | .
CCN(CC(=O)Nc1ccc(C(=O)OC)cc1)Cc1ccccc1 | - | - | - | - | 46 | - | - | -
CCn1c(=O)c(C(=O)NNC(=O)c2ccc(Cl)cc2Cl)c(O)c2ccccc21 | - | - | - | - | - | - | . | .
Cc1cc(/C=C2/SC(=S)N(c3cccc(C(F)(F)F)c3)C2=O)c(C)n1-c1cccnc1 | - | - | - | - | 88 | - | 92 | 99
NC(=O)c1c(NC(=O)c2c(F)cccc2F)sc2c1CCN(Cc1ccccc1)C2 | - | - | - | - | 36 | - | - | 23
COc1cccc(/C=C2\SC(=S)N(CCCC(=O)Nc3cccc(C(=O)O)c3)C2=O)c1 | . | . | . | - | . | . | . | .
CCC(CC)=N/N=C/c1c(O)n(CC)c2cc(C3=NNC(=O)CC3)ccc12 | - | - | - | - | 64 | - | 44 | 56
N#Cc1c(NC(=O)/C=C/C(=O)O)sc2c1CCN(Cc1ccccc1)C2 | - | - | - | - | 122 | - | 61 | 72
COc1ncnc2c1ncn2CCCN(C)CCc1ccccn1 | . | . | . | - | . | . | . | .
Nc1c(Cl)ncnc1NCc1ccccc1 | - | - | - | - | - | - | . | .
CCC(C)C(NC(=O)C1CCC(C)CC1)C(=O)NCCc1ccc(S(N)(=O)=O)cc1 (stereo not given) | - | - | - | - | - | - | . | .
Cc1nn(CC(=O)c2ccc(Cl)s2)c(C)c1[N+](=O)[O-] | - | - | - | - | 43.1 | - | 40.4 | 49.4
CCn1ncc(Br)c1C(=O)Nc1cc(C)cc(C)c1 | - | - | - | - | 34 | - | - | -
CCN1CCc2c(sc(NC(=O)Cc3ccccc3)c2C(N)=O)C1 | - | - | - | - | - | - | . | .
Oc1c(C=Nc2ccccc2)sc2ccccc12 | - | - | - | - | 99.8 | - | 127.3 | 130.2
Cc1cccc(/C=N/c2sc3c(c2C#N)CCN(Cc2ccccc2)C3)c1O | - | - | - | - | 58 | - | 56 | 69
Nc1c(C(=O)Nc2ccc(S(=O)(=O)N3CCCC3)cc2)sc2nc3cc4c(cc3cc12)CCC4 | - | - | - | - | 39 | - | 25 | 34
Cc1ccc(N2C(=O)CS/C2=C(\C(Cl)=C(Cl)Cl)[N+](=O)[O-])cc1 | - | - | - | - | 93.3 | - | 43.0 | 50.8
CC(NC(=O)c1c(O)c2ccccc2n(C)c1=O)c1ccccc1 (stereo not given) | - | - | - | - | - | - | . | .
Cc1ccc(N=Cc2nc(/C=C/c3cccc([N+](=O)[O-])c3)oc2O)cc1 | - | - | - | - | 28.3 | - | 39.2 | 51.2
CCOC(=O)c1c(CC(C)C)csc1/N=C/C1C(=O)CCCC1=O | - | - | - | - | 126 | - | - | -
CC(C)c1ccc(/C=C2\Oc3c(ccc(O)c3CN3CCN(C)CC3)C2=O)cc1 | - | - | - | - | 37 | - | 40 | 51
O=C(CCCC(=O)NN=Cc1ccc(Cl)cc1Cl)NN=Cc1ccc(Cl)cc1Cl | - | - | . | - | . | - | . | .
CN1CCc2c(sc(N)c2C(=O)c2ccc(Cl)cc2)C1 | - | - | - | - | 31.7 | - | 36.6 | 48.4
SMILES | IDE cell activ | Cardiac RTF inh | IDE inh | CRFBP-R2 agonist | TPT1 inh | cardiac RTF act | caTPT1 confirm | RNase T1 inh
Cc1cc(N=Cc2cc(Br)ccc2O)no1 | - | - | - | - | - | - | . | .
COc1ccc(C(=O)c2c(N)sc3c2CCN(C(=O)OC(C)(C)C)C3)cc1 | . | . | - | - | 30.2 | . | - | 21.9
Cc1ccc(S(=O)(=O)NCC(c2ccc3c(c2)OCO3)N2CCN(c3ccccc3)CC2)cc1 (stereo not given) | - | - | - | - | - | - | . | .
COc1ccc(/C=C(\C#N)c2nc3ccccc3[nH]2)cc1O | - | - | . | - | . | - | . | .
COc1ccc(/C=C2\SC(=S)N(CCCC(=O)Nc3ccccn3)C2=O)cc1OC | - | - | - | - | 32.1 | - | 52.5 | 64.2
Cc1ccc(S(=O)(=O)N2CCOC23CCN(C(=O)c2ccccc2Br)CC3)cc1 | - | - | - | - | - | - | . | .
CCn1c(O)c(/C=N/N=C/c2ccccc2)c2ccc(C3=NNC(=O)CC3)cc21 | - | - | - | - | 61 | 36 | 72 | 84
Nc1c(C(=O)Nc2ccc(S(=O)(=O)N3CCCC3)cc2)sc2nc3ccc(OC(F)(F)F)cc3cc12 | - | - | - | - | - | - | . | .
Cc1cc(NC(=O)/C(C#N)=C/c2ccc(-c3ccc(SC(F)F)cc3)o2)n(-c2ccccc2)n1 | - | - | - | - | 57 | - | 57 | 66
O=C([O-])c1cc(-c2ccccc2)cc(-c2ccccc2)[n+]1CCc1ccc(Cl)cc1 | - | - | . | - | . | - | . | .
Cc1ccc(S(=O)(=O)NCCC(=O)N2CCN(c3ccccc3)CC2)cc1C | - | - | - | - | . | - | . | .
O=C(CSc1ncnc2scc(-c3ccccc3)c12)N1CCN(Cc2ccc3c(c2)OCO3)CC1 | - | - | - | - | 41.3 | - | 65.8 | 77.4
O=C(O)c1ccc2c3c(cccc13)C(=O)N(c1ccccc1)C2=O | - | - | - | - | - | - | . | .
CC(=O)c1ccc(N2CCN(C(=O)CN3C(=O)NC4(CCCCC4)C3=O)CC2)c(F)c1 | - | - | - | - | . | - | . | .
Cc1ccc(-c2nc(C=Nc3ccc(O)cc3)c(O)o2)cc1 | - | - | . | - | . | - | . | .
CC[n+]1c(/C=C/C=C/N(C(C)=O)c2ccccc2)sc2ccccc21 | - | - | - | 157.5 | 64.3 | 421.1 | 68.2 | 73.9
CC(C)NC(=O)/C(C#N)=C\c1ccc(N(C)C)o1 | - | - | - | - | 153.3 | 63.6 | 177.4 | 169.6
O=C(O)c1cccc(NC2=Nc3cccc4cccc2c34)c1 | - | - | - | - | - | - | . | .
CC1CCN(CC(=O)Nc2sc3c(c2C#N)CCC3)CC1 | - | - | - | - | 39 | - | - | -
CCN1C=C(Cc2ccc(OC)cc2)C2=C(C1)C(c1ccc(OC)cc1)C(C#N)=C(N)O2 (stereo not given) | - | - | - | - | 43.9 | - | 26.9 | 34.8
O=C(CCC(F)(F)F)N1CCCC(N2CCN(c3cccc(Cl)c3)CC2)C1 (stereo not given) | - | - | - | - | - | - | . | .
